Unmarked numbers belong to inactive results. Activity calls are given as the source filed them. The call rests on the fitted dose curve; in most records, active means well fitted inhibition curve with a large enough effect; inconclusive means small, poorly fitted or top-dose-only effect; inactive means flat fitted curve, though single readings scatter.
Each molecule was assayed against Luciferin 4-monooxygenase (Photinus pyralis) (UniProt P08659) (assay: Primary firefly luciferase (FLuc) qHTS assay for identification of artifact compounds. (AID 1845220; further: nearly all actives have a fitted effect of over 60% in size)). Settings: purified firefly luciferase, luminescence, 5 min; series mostly up to 54.1 µM; activity change, negative = inhibition: at the top concentration.
Description: PI: Alexander Tropsha Ph.D.
UNC Eshelman School of Pharmacy
University of North Carolina, Chapel Hill, North Carolina
Hits from high-throughput screening (HTS) of chemical libraries are often false positives due to their interference with the assay detection technology. In response to this problem, we generated the largest publicly available library of chemical liabilities and developed a free webtool to predict HTS artifacts, both of which are described herein. More specifically, we generated, curated, and integrated HTS datasets for thiol reactivity, redox activity, and luciferase (firefly and nano) activity. Using these curated datasets, we developed and validated several Quantitative Structure-Interference Relationship (QSIR) models to predict nuisance behavior. […] These models were employed for virtual profiling of the National Center for Advancing Translational Science's (NCATS) in-house library, and 256 compounds for each assay were selected for the experimental validation of nuisance behavior. The BA for these external predictions ranged from 58 to 78% for compounds within the applicability domains of the models. […] The models developed in this study, along with aggregation models previously developed by our group (SCAM Detective) were implemented in "Liability Predictor," an online tool which may be used as part of chemical library design or for triaging HTS hits. Both the models and the curated datasets are publicly available at https://liability.mml.unc.edu/.
SEQUENCE No. (e.g., 1, 2, 3, etc.); […] (e.g., Cells, Incubation, Reagent, etc.); VALUE; DESCRIPTION.
1; Reagent; 3 uL; Luciferase substrate mixture.
2; Compounds and control; 16 nL; Kalypsis pin tool (Wako USA) equipped with a 1536-well pin head.
4; Reagent; 1 uL; Luciferase enzyme.
6; Detection; Luminescence, ViewLux microplate reader.
NOTES (numbers refer to Sequence numbers above)
1. 3 uL of luciferase substrate mixture containing D-luciferin and ATP (final concentrations of 10 uM and 10 uM, respectively) in assay buffer (10 mM Mg-acetate, 0.01% Tween-20, 0.05% bovine serum albumin, 50 mM Tris acetate, pH 7.6) was dispensed into all wells of a 1536-well assay plate (solid-bottom white plate; Greiner Bio One, Monroe, NC).
2. A Wako Pin-tool (Wako Automation, Richmond, VA) was used to transfer 16 nL of compounds (consisting of 7-plates in qHTS format, final concentration range 18.3 nM to 114 uM) or control PTC124 (final concentration range 1.22 nM to 40 uM).
3. 15 min. incubation at room temperature protected from light.
4. 1 uL of luciferase enzyme (final concentration 10 nM, Photinus pyralis luciferase) or buffer was dispensed for a final assay volume of 4 uL.
5. Plates were centrifuged (121xg, 15 seconds) and incubated for 5 minutes.
6. Samples were read for luminescence on a ViewLux CCD imager (PerkinElmer). Data were normalized to no-enzyme (0% activity) and no-inhibitor (DMSO; 100%) controls and the resulting percent inhibition data were fitted to a 4-parameter Hill equation using NCATS in-house software.
Potency means the concentration at half of the fitted maximal effect.

| SMILES | outcome | Potency | activity change, negative = inhibition |
| --- | --- | --- | --- |
| O=C(Nc1ccc(F)c(C(F)(F)F)c1)Nc1nnc(-c2ccncc2)s1 | inactive |  |  |
| CNC(=O)c1ccccc1Sc1ccc2c(/C=C/c3ccccn3)n[nH]c2c1 |  | 1900 nM (active) |  |
| Cc1ccnc(NS(=O)(=O)c2ccc(NC(=O)Nc3ccc(S(=O)(=O)Nc4nccc(C)n4)cc3)cc2)n1 | inactive |  |  |
| COc1cc(Oc2ccnc3cc(OC)c(OC)cc23)ccc1NC(=O)NC(C)c1nccs1 (stereo not given) |  |  | 2.56% |
| CNCc1ccc(-c2[nH]c3cc(F)cc4c3c2CCNC4=O)cc1 |  |  | -2.6% |
| CC(C)(Sc1ccc(CCN(CCCCC2CCCCC2)C(=O)NC2CCCCC2)cc1)C(=O)O |  |  | 2.16% |
| CN(C)C(=O)c1ccc(S(=O)(=O)c2ccc(NC(=O)[C@@](C)(O)C(F)(F)F)c(Cl)c2)cc1 | inactive |  |  |
| COc1c(Cl)cc2c([nH]c3cnccc32)c1NC(=O)c1cccnc1C | inactive |  |  |
| COc1cc(Nc2ncc3c(n2)-c2ccc(Cl)cc2C(c2c(F)cccc2OC)=NC3)ccc1C(=O)O |  | inactive |  |
| CCN(CC)CCCC(C)Nc1ccnc2cc(Cl)ccc12 (stereo not given) |  |  | -3.19% [at 11.6 µM] |
| CCOc1cc(C(=O)Nc2ccc(Cl)c(-c3nc4ccccc4[nH]3)c2)cc(OCC)c1OCC |  |  | 3.82% |
| COc1ccccc1[C@H](c1cccc2ccccc12)[C@@](C)(C#N)C(=O)N1CCC(c2cccc(C(F)(F)F)c2)CC1 |  |  | 0.203% |
| Cn1cnc2c(F)c(Nc3ccc(Br)cc3Cl)c(C(=O)NOCCO)cc21 | inactive |  |  |
| COc1cccc2cc(-c3nc(C4CCC(C(=O)O)CC4)n4ncnc(N)c34)[nH]c12 (stereo not given) |  |  | 0.407% |
| COc1cc2c(cc1OC)CN(CCc1ccc(NC(=O)c3cccc4c(=O)c5cccc(OC)c5[nH]c34)cc1)CC2 | inactive |  |  |
| COc1ccc(CCN2CCN(CCCc3ccccc3)CC2)cc1OC |  |  | 3.72% |
| CC(C)(N)C(=O)N[C@H](COCc1ccccc1)C(=O)N1CCC2(CC1)CN(S(C)(=O)=O)c1ccccc12 |  |  | -1.31% |
| COc1cc2nccc(Oc3ccc(NC(=O)NC4CC4)c(Cl)c3)c2cc1C(N)=O | inactive |  |  |
| C[C@@H]1CN(Cc2ccc(F)cc2)[C@@H](C)CN1C(=O)c1cc2c(C(=O)C(=O)N(C)C)cn(C)c2cc1Cl | inactive |  |  |
| CCC(C)n1ncn(-c2ccc(N3CCN(c4ccc(OC[C@H]5CO[C@](Cn6cncn6)(c6ccc(Cl)cc6Cl)O5)cc4)CC3)cc2)c1=O (stereo not given in full) | inactive [at 25.7 µM] |  |  |

| SMILES | outcome | Potency | activity change, negative = inhibition |
| --- | --- | --- | --- |
| C[C@H](NC(=O)Cc1cc(F)cc(F)c1)C(=O)N[C@@H]1C(=O)N(C)c2ccccc2-c2ccccc21 | inactive |  |  |
| CCCS(=O)(=O)Nc1ccc(F)c(C(=O)c2c[nH]c3ncc(-c4ccc(Cl)cc4)cc23)c1F |  |  | -4.86% |
| CCc1cc(Nc2nccc(-c3c(-c4ccc(OC)c(C(=O)Nc5c(F)cccc5F)c4)nc4ccccn34)n2)c(OC)cc1N1CCC(N2CCN(S(C)(=O)=O)CC2)CC1 |  |  | -4.63% |
| O=C(Nc1cccnc1)N1CCC(Cc2cccc(Oc3ccc(C(F)(F)F)cn3)c2)CC1 | inactive |  |  |
| CCCc1nn(C)c2c(=O)[nH]c(-c3cc(S(=O)(=O)N4CCN(C)CC4)ccc3OCC)nc12 | inactive |  |  |
| S=C(NCc1ccc2c(c1)OCO2)N1CCN(c2ncnc3c2oc2ccccc23)CC1 | inactive |  |  |
| CCCS(=O)(=O)Nc1ccc(F)c(C(=O)c2c[nH]c3ncc(Cl)cc23)c1F |  |  | 3.05% |
| C#Cc1cccc(Nc2ncnc3cc(OCCOC)c(OCCOC)cc23)c1 |  |  | -0.847% |
| O=C(O)CCc1ccc(NCc2cccc(Oc3ccccc3)c2)cc1 |  |  | -11.8% |
| Cc1cc(Nc2nc(N[C@@H](C)c3ncc(F)cn3)ncc2Cl)n[nH]1 | inactive |  |  |
| CS(=O)(=O)c1cccc(CNc2nc(Nc3ccc4c(c3)CCC(=O)N4)ncc2C(F)(F)F)c1 | inactive |  |  |
| O=C(NOC[C@H](O)CO)c1ccc(F)c(F)c1Nc1ccc(I)cc1F |  |  | 4.89% |
| CN(C)c1ccc(C2Nc3ccc4ccccc4c3C3=C2C(=O)CC(C)(C)C3)cc1Br (stereo not given) | inactive |  |  |
| CC[C@@H](C)[C@H](NC(=O)[C@H](CC1CCCCC1)NC(=O)c1ccno1)C(=O)N1CCC2(CCc3ccccc32)CC1 | inactive |  |  |
| CC[C@H](Nc1ncnc2nc[nH]c12)c1nc2cccc(F)c2c(=O)n1-c1ccccc1 | inactive [at 11.6 µM] |  |  |
| O=C(c1cc(Cc2n[nH]c(=O)c3ccccc23)ccc1F)N1CCN(C(=O)C2CC2)CC1 |  |  | -3.93% |
| CNC(=O)c1ccc(C)c(-n2c(C)cc(OCc3ccc(F)cc3F)c(Br)c2=O)c1 |  |  | -10.9% |
| O=c1[nH]c(-c2ccc(C(F)(F)F)cc2)nc2c1CSCC2 | inactive |  |  |
| OCCn1cc(-c2cnc3nnn(Cc4ccc5ncccc5c4)c3n2)cn1 |  |  | -20.5% |
| CC1(C)Cc2c(-c3ccccc3)c(-c3ccc(Cl)cc3)c(CC(=O)O)n2C1 |  |  | 4.83% |
